# In PubChem BioAssay (NCI):
# The panel holds about 83,000 compounds, 20% with a hit somewhere; the sample as a whole holds those more often.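 Cells were grown in 96-well plates and exposed to the test compound at a single concentration for 48 hours; results are reported as percent growth, with values below 10 considered active.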 Unmarked numbers belong to inactive results. Calls of active or inactive are those of the source.
# Assays:
# Assay in all cases: NCI-60 one-dose screen, 48 h (100 = growth as untreated, 0 = no growth, -100 = all killed)
# Conditions in all cases: 10 µM unless noted
# NCI-H23 lung = test system: NCI-H23 lung
# NCI-H226 lung = test system: NCI-H226 lung
# NCI-H322M lung = test system: NCI-H322M lung
# HOP-62 NSCLC = test system: HOP-62 NSCLC
# NCI-H460 lung = test system: NCI-H460 lung
# HOP-92 NSCLC = test system: HOP-92 NSCLC
# NCI-H522 lung = test system: NCI-H522 lung
# A549/ATCC NSCLC = test system: A549/ATCC NSCLC
# 786-0 renal = test system: 786-0 renal
# COLO 205 colon = test system: COLO 205 colon
SMILES,growth (NCI-H23 lung),growth (NCI-H226 lung),growth (NCI-H322M lung),growth (HOP-62 NSCLC),growth (NCI-H460 lung),growth (HOP-92 NSCLC),growth (NCI-H522 lung),growth (A549/ATCC NSCLC),growth (786-0 renal),growth (COLO 205 colon)
COc1cc2cc(Oc3ccc(NC(=O)Nc4cc(C(F)(F)F)cc(C(F)(F)F)c4)cc3)c(C)nc2cc1OCCN1CCOCC1,7.96% (active),40.2%,49.5%,28.8%,9.99% (active),-14.2% (active),15%,11.8%,30.9%,-22.9% (active)
Cn1cc(C(=O)c2nc(-c3cn(C)c4ccc(F)cc34)no2)c2cc(F)ccc21,92.5%,89.1%,84%,92.2%,90.7%,83.6%,79.3%,87.5%,107%,103%
CCN(CC)S(=O)(=O)c1ccc(NC(=O)CSc2nnc(C)n2-c2ccccc2)cc1,97.6%,95.3%,113%,104%,115%,76.9%,85.3%,109%,109%,112%
COc1cccc2c(=O)c3c(sc12)c(N1CCNCC1)nc1ccccc13,77.3%,88.2%,92.8%,81%,-55.1% (active),51.7%,77.2%,48.6%,78.9%,30.9%
CCOC(=O)Nc1ccc(-c2nc(-c3cccc(OCCN4CCOCC4)c3)c(-c3ccnc(Br)c3)[nH]2)cc1,47.3%,56.3%,58%,50.8%,54.1%,54.1%,52%,54.2%,-5.12% (active),48.2%
Cc1ncc(C(=O)Nc2ccc(CN3CCN(C)CC3)c(C(F)(F)F)c2)cc1C#Cc1ccc(N)nc1,3.94% (active),-3.96% (active),20.1%,18.7%,-60.3% (active),-15.9% (active),-8.12% (active),11.3%,-48.8% (active),5.35% (active)
CNc1ccc(Nc2cccc(C)c2)c2c1C(=O)c1ccccc1C2=O,89.9%,93.1%,82.1%,102%,87.6%,28.9%,75.9%,97.7%,100%,105%
COc1ccc(C(=S)N2CCN(c3cccc(C)c3)CC2)cc1OC,65.2%,98.4%,99.7%,90.6%,51.8%,81%,22.8%,59.4%,80.6%,80.2%
Cc1ccc2c(-c3cc(-c4ccccc4)nc(N)c3C#N)cc(=O)oc2c1,102%,95.9%,96.6%,88.3%,101%,92.3%,68.1%,92%,92.2%,108%
Nc1nc2ccccc2c2c(=O)c3cc(F)ccc3sc12,87.3%,94.5%,99.2%,108%,103%,80.8%,98.1%,104%,97.4%,110%
CCc1ccc(Oc2c(-c3ccc(OCc4ccc(Cl)cc4)cc3O)nn(C)c2C(F)(F)F)cc1,-14.2% (active),6.86% (active),13.6%,-35.2% (active),-20% (active),-25.3% (active),-33.5% (active),3.73% (active),-37% (active),-75.2% (active)
C=C1C(=O)O[C@H]2[C@H]1CC/C(COC(=O)CSCC(=O)OC/C1=C/CC[C@@]3(C)O[C@H]3[C@H]3OC(=O)C(=C)[C@@H]3CC1)=C\CC[C@@]1(C)O[C@@H]21,58.1%,91.6%,90.7%,92.7%,73.9%,-16.9% (active),-69.7% (active),72.8%,7.49% (active),-54.9% (active)
COc1c(N2CC3CCCN(C(C)=O)C3C2)c(F)cc2c(=O)c(C(=O)N[C@H]3C(O)[C@@H](O)C(CO)O[C@H]3O)cn(C3CC3)c12 (stereo not given in full),105%,108%,106%,103%,108%,103%,94.9%,103%,101%,110%
CS(=O)(=O)N(c1cc(-c2ccc3ncnc(Nc4ccc(F)c(Cl)c4)c3c2)cnc1Cl)S(C)(=O)=O,34.7%,59.1%,34.8%,42%,34.2%,-12.2% (active),52.5%,57.3%,35%,45.1%
CCOc1ccc2nc(SCc3nc4n(n3)S(=O)(=O)c3ccccc3N4C)sc2c1,13.2%,32%,38.6%,-42.9% (active),38.2%,-14% (active),22.6%,24%,-33.3% (active),23.3%
CN1CCN(c2ccc(-c3ccc4ncc(C#N)c(Nc5ccc(F)c(Cl)c5)c4c3)cn2)CC1,79%,84.2%,16.8%,68.7%,26.9%,57.9%,39.1%,51.3%,52.9%,57.1%
O=C(/C=C/c1sc(Cl)nc1Cl)c1ccccc1,95.2%,99.7%,95%,101%,102%,94.3%,93%,99.9%,97%,87.4%
O=C1/C(=C/c2ccccc2[N+](=O)[O-])Oc2ccc(O)c(O)c21,33.5%,83.3%,81%,71.3%,60.6%,76.6%,-18% (active),72.3%,47.2%,57.7%
Nc1cc2c(cc1Br)-c1cc(Cl)ccc1C2=O,97.1%,81.1%,102%,99.1%,100%,87.6%,96.1%,96.7%,98.6%,87.3%
CCOC(=O)NCCc1ccccc1,101%,107%,93.2%,99.7%,112%,82%,98.1%,89.6%,112%,112%
CC[C@H](C)C(=O)O[C@H]1CCC=C2C=C[C@H](C)[C@H](CC[C@@H]3CC=CC(=O)O3)[C@H]21,96.5%,107%,95.9%,99.6%,99%,42%,56.2%,85.6%,95.5%,103%
CC1(C)C2CC1C1(/C=N\Nc3ccccc3)C(C2)C(C#N)(C#N)C1(C#N)C#N (stereo not given),85.1%,86.8%,80.4%,86.1%,99%,80.9%,77.8%,93.4%,100%,115%
Cc1nc2nc(SCC(=O)O)[nH]c2c(=O)[nH]1,98.8%,101%,105%,96.7%,104%,95.3%,78.6%,86.6%,104%,109%
CCOC(=O)c1cn2ncnc(Oc3ccc(NC(=O)NCCN4CCOCC4)c(Cl)c3)c2c1C,99.6%,92.9%,88.7%,87.1%,100%,91.7%,93.9%,99.2%,102%,100%
O=C(N/N=C/c1c(Cl)cccc1Cl)c1ccc(C(F)(F)F)nc1Nc1cccc(C(F)(F)F)c1,-10.6% (active),14.2%,1.62% (active),28.2%,7.11% (active),7.35% (active),-3.43% (active),18.6%,8.61% (active),-15.4% (active)
CCCCCCNC(=O)Oc1ccc(/C(=C(\C)c2ccc(Cl)cc2)c2ccc(OCCN(CC)CC)cc2)cc1,67.1%,101%,85.7%,77.8%,26.4%,58.3%,86.4%,58.4%,41.2%,4.94% (active)
Cc1ccccc1C(=O)NN,104%,113%,90.6%,93.3%,115%,80.6%,92%,89.2%,112%,110%
